Data: PubChem BioAssay (Tox21)
Results filed as inconclusive are left out. Entries that show only a call come without a potency. Active and inactive are the calls of the source. Unless noted, the call rests on the fitted dose curve; in most records, active means well fitted curve in the direction sought with a large enough effect in the repeat runs; inconclusive means weak or mixed curves; inactive means no such curve, though single readings can be large; an effect the other way counts as inactive or inconclusive.

Tests used:
[1] = qHTS assay to identify aromatase inhibitors - cell viability counter screen (AID 743084); details: MCF-7 aro ERE viability, CellTiter-Fluor, 24 h; series mostly up to 70.3 µM;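 further: cells stimulated with testosterone during compound exposure; nearly all actives have a fitted effect of over 55% in size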; further: potency means the concentration at half of the fitted maximal effect
[2] = molecular target: Aryl hydrocarbon receptor (Homo sapiens) (UniProt P35869); assay: qHTS assay to identify small molecule that activate the aryl hydrocarbon receptor (AhR) signaling pathway (AID 743085); details: HepG2 AhR-luc (HG2L7.5c1), luciferase, 24 h; series mostly up to 70.3 µM; further: nearly all actives have a fitted effect of over 15% in size; further: potency means the concentration at half of the fitted maximal effect;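 on activation: HG2L7.5c1 human HepG2 liver cells with stably integrated DRE-driven firefly reporter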
Method in brief: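 Stably transfected human liver carcinoma cells (HG2L7.5c1; 20 DRE-firefly luciferase) were incubated 5 h, dosed, and kept 24 h at 37C. Agonism was scored from increased luciferase luminescence.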

[3] = qHTS assay to identify small molecule that activate the aryl hydrocarbon receptor (AhR) signaling pathway - cell viability counter screen (AID 743086); details: HepG2-AhR-luc viability, CellTiter-Fluor, 24 h; series mostly up to 70.3 µM; further: nearly all actives have a fitted effect of over 45% in size; further: potency means the concentration at half of the fitted maximal effect
Method in brief: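 HepG2-AhR-luc (HG2L7.5c1) cells, 4000/well, treated 24 h at 37 C with compound; viability measured as CellTiter-Fluor fluorescence after 30 min in the same wells as the luciferase read.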

[4] = molecular target: Peroxisome proliferator-activated receptor gamma (Homo sapiens) (UniProt P37231); assay: qHTS assay to identify small molecule agonists of the peroxisome proliferator-activated receptor gamma (PPARg) signaling pathway (AID 743094; active means well fitted activation curve with a large enough effect in the signal ratio in the repeat runs, not every such curve was filed as active; the % refers to the signal ratio); details: HEK293H PPARg-UAS-bla, beta-lactamase FRET ratio, 17 h; series mostly up to 57 µM
Method in brief: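 HEK293H PPARg-bla cells, 5 h settle at 37C/5% CO2; compound (DMSO) 17 h, 37C; B/G FRET substrate 1 h RT; fluorescence intensity read-out. qHTS format.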

[5] = molecular target: Peroxisome proliferator-activated receptor gamma (Homo sapiens) (UniProt P37231); assay: qHTS assay to identify small molecule antagonists of the peroxisome proliferator-activated receptor gamma (PPARg) signaling pathway (AID 743191; calls by dose curve; further: nearly all actives have a fitted effect of over 30% in size; further: potency means the concentration at half of the fitted maximal effect); details: HEK293H PPARg-UAS-bla, beta-lactamase ratio, antagonist, 17 h; series mostly up to 62.6 µM
Method in brief: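 GeneBLAzer PPARg UAS-bla HEK293H cells, 5 h post-plating, exposed to compounds 17 h at 37C. LiveBLAzer B/G FRET substrate added for 1 h at room temperature; beta-lactamase reporter read by fluorescence intensity.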

[6] = qHTS assay to identify small molecule antagonists of the peroxisome proliferator-activated receptor gamma (PPARg) signaling pathway - cell viability counter screen (AID 743194); details: PPARg-bla HEK293H viability, CellTiter-Glo luminescence, 17 h; Potency: co-treated with 50 nM rosiglitazone unless noted; series mostly up to 62.6 µM; further: nearly all actives have a fitted effect of over 55% in size; further: potency means the concentration at half of the fitted maximal effect
Method in brief: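 Cytotoxicity counter screen in PPARg-bla HEK293H cells, same wells as reporter assay. Compounds plus 50 nM rosiglitazone (final) for 17 h at 37 C, then viability read by CellTiter-Glo luminescence.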

[7] = qHTS assay for small molecule agonists of the antioxidant response element (ARE) signaling pathway (AID 743202; active means well fitted activation curve with a large enough effect in the signal ratio in the repeat runs, not every such curve was filed as active; the % refers to the signal ratio); details: HepG2 ARE-bla reporter, beta-lactamase FRET, 16 h; series mostly up to 73.3 µM
Method in brief: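 HepG2 ARE-bla reporter line, 2,000 cells/well; 5 h preincubation 37 C/5% CO2; compound (DMSO) 16 h 37 C; B/G FRET substrate 2 h RT; fluorescence intensity.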

[8] = qHTS assay for small molecule agonists of the antioxidant response element (ARE) signaling pathway - cell viability counter screen (AID 743203; calls by dose curve; further: nearly all actives have a fitted effect of over 55% in size; further: potency means the concentration at half of the fitted maximal effect); details: ARE-bla HepG2 viability, CellTiter-Glo luminescence, 16 h; series mostly up to 73.3 µM
Method in brief: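 Luminescence read-out (CellTiter-Glo, 30 min at room temperature) measured cell viability in the same wells as the ARE beta-lactamase reporter. HepG2 ARE-bla cells were treated with compounds for 16 hrs at 37C/5% CO2.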

[9] = qHTS assay for small molecule activators of the heat shock response signaling pathway - cell viability counter screen (AID 743209); details: HSE-bla HeLa viability, CellTiter-Glo luminescence, 5 h; series mostly up to 62.6 µM; further: nearly all actives have a fitted effect of over 50% in size; further: potency means the concentration at half of the fitted maximal effect
Method in brief: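 HSE-bla HeLa; 1500 cells/well; overnight 37 C, 5% CO2; compound 5 h 37 C; LiveBLAzer B/G substrate 2.5 h RT; CellTiter-Glo 30 min RT; luminescence.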

[10] = qHTS assay for small molecule activators of the heat shock response signaling pathway (AID 743210; active means well fitted activation curve with a large enough effect in the signal ratio in the repeat runs, with a control signal flat, not every such curve was filed as active; the % refers to the signal ratio; further: potency means the concentration at half of the fitted maximal effect;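 on activation: HeLa cells with beta-lactamase reporter driven by heat shock elements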); details: HeLa HSE-bla reporter, beta-lactamase ratio, 5 h; series mostly up to 62.6 µM
Method in brief: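 Beta-lactamase reporter read-out: FRET substrate fluorescence after 2.5 h at RT, following 5 h compound treatment at 37 C of HeLa cells carrying HSE-driven bla reporter; quantitative HTS format.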

Aryl hydrocarbon receptor (Homo sapiens), sequence (P35869 whole entry, looked up): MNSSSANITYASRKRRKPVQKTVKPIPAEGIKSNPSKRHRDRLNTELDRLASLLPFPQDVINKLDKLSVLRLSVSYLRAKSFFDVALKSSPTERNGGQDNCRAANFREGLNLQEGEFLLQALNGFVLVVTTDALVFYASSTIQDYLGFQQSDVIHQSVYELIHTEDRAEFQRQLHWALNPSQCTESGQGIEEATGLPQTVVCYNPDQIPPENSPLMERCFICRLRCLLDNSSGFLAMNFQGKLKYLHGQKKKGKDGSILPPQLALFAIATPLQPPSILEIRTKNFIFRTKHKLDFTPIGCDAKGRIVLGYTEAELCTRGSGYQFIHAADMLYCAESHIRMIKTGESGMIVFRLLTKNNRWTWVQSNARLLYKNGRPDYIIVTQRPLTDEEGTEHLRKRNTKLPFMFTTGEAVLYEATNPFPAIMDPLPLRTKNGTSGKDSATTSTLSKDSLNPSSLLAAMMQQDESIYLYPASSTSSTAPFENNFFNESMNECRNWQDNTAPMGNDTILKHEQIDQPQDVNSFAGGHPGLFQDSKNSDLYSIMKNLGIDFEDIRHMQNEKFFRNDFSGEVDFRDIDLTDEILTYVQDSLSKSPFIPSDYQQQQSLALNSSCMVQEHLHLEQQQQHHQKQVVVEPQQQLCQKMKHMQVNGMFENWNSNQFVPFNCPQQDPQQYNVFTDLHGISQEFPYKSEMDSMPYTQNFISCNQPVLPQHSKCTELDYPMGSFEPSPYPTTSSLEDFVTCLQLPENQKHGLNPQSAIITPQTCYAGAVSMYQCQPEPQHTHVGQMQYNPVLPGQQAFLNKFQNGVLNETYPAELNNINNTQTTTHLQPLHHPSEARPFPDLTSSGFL
Peroxisome proliferator-activated receptor gamma (Homo sapiens), sequence (P37231 whole entry, looked up): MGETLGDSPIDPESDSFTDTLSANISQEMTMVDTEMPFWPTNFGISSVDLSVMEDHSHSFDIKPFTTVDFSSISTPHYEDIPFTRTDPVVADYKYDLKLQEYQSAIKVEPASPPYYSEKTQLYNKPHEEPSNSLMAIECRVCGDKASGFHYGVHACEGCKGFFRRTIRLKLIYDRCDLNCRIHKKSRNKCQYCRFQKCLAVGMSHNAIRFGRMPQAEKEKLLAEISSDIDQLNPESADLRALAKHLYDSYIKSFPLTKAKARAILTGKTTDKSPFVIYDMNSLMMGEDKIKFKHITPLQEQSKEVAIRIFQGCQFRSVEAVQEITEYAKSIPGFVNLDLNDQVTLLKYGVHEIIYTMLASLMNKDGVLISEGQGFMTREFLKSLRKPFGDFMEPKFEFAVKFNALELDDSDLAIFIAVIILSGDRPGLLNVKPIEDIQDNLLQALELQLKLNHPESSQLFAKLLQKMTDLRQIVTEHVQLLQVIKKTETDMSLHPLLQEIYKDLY

Compound	Potency [1]	Potency [2]	Potency [3]	Potency [4]	Potency [5]	Potency [6]	Potency [7]	Potency [8]	Potency [9]	Potency [10]
CCCN	inactive	inactive	inactive	inactive	inactive	inactive	inactive	inactive	inactive	inactive
CCC(C)Br (stereo unspecified)	inactive	inactive	inactive	inactive	inactive	inactive	inactive	inactive	–	inactive
CC(C)Br	inactive	inactive	inactive	inactive	inactive	inactive	inactive	inactive	inactive	inactive
C#CCO	inactive	inactive	inactive	inactive	inactive	inactive	inactive	inactive	inactive	inactive
N#Cc1sc2c(=O)c3ccccc3c(=O)c=2sc1C#N	4.33 µM (active)	1.93 µM (active)	6.86 µM (active)	inactive	12.3 µM (active)	19.5 µM (active)	–	8.63 µM (active)	1.95 µM (active)	–
O=S1(=O)OCC2C(CO1)C1(Cl)C(Cl)=C(Cl)C2(Cl)C1(Cl)Cl (stereo unspecified)	61.1 µM (active)	inactive	inactive	inactive	inactive	inactive	–	inactive	–	–
CC(Cl)CCl (stereo unspecified)	inactive	inactive	inactive	inactive	inactive	inactive	inactive	inactive	inactive	inactive
ClC(Cl)C(Cl)(Cl)Cl	inactive	inactive	inactive	inactive	inactive	inactive	inactive	inactive	inactive	inactive
Cc1c([N+](=O)[O-])c(C)c([N+](=O)[O-])c(C(C)(C)C)c1[N+](=O)[O-]	inactive	inactive	inactive	inactive	inactive	inactive	inactive	inactive	inactive	inactive
CC(C)=CC1C(C(=O)OC(C#N)c2cccc(Oc3ccccc3)c2)C1(C)C (stereo unspecified)	inactive	inactive	inactive	inactive	inactive	inactive	inactive	inactive	inactive	–
N#CCCl	inactive	inactive	inactive	inactive	inactive	inactive	–	inactive	inactive	inactive
COc1cnc(OC)n2nc(NS(=O)(=O)c3c(OCC(F)F)cccc3C(F)(F)F)nc12	inactive	inactive	inactive	inactive	inactive	inactive	inactive	inactive	inactive	inactive
O=C(Cl)c1ccccc1F	inactive	inactive	inactive	inactive	inactive	inactive	inactive	inactive	inactive	inactive
CC(Cc1ccc2c(c1)OCO2)NO (stereo unspecified)	inactive	inactive	inactive	inactive	inactive	inactive	–	inactive	inactive	inactive
COP(=S)(OC)Oc1ccc([N+](=O)[O-])c(C)c1	inactive	48.6 µM (active)	inactive	inactive	inactive	inactive	–	inactive	inactive	–
Clc1ccc(C(Cl)(Cl)Cl)cc1Cl	inactive	26.7 µM (active)	inactive	inactive	inactive	inactive	–	inactive	inactive	inactive
CCCCON=O	inactive	inactive	inactive	inactive	inactive	–	inactive	inactive	inactive	inactive
Cc1ccn2nc(S(=O)(=O)Nc3c(F)cccc3F)nc2n1	inactive	inactive	inactive	inactive	inactive	inactive	inactive	inactive	inactive	inactive
CN/C(=N\[N+](=O)[O-])NCc1cnc(Cl)s1	inactive	inactive	inactive	inactive	inactive	inactive	inactive	inactive	inactive	inactive
CNN	inactive	inactive	inactive	inactive	inactive	inactive	inactive	inactive	inactive	inactive
O=NN(CCO)CCO	inactive	inactive	inactive	inactive	inactive	inactive	inactive	inactive	–	inactive
O=[N+]([O-])c1ccc(Cl)c(Cl)c1Cl	inactive	inactive	inactive	inactive	inactive	inactive	–	inactive	inactive	inactive

Compound	Potency [1]	Potency [2]	Potency [3]	Potency [4]	Potency [5]	Potency [6]	Potency [7]	Potency [8]	Potency [9]	Potency [10]
COc1ccc2c3c1O[C@H]1[C@H](O)CC[C@H]4[C@@H](C2)N(C)CC[C@@]341	inactive	inactive	inactive	inactive	inactive	inactive	–	inactive	–	–
CCNc1nc(NC(C)C(C)C)nc(SC)n1 (stereo unspecified)	inactive	inactive	inactive	inactive	inactive	inactive	inactive	inactive	inactive	inactive
CC(C)NCC(O)c1ccccc1Cl (stereo unspecified)	inactive	inactive	inactive	inactive	inactive	inactive	inactive	inactive	inactive	inactive
COC(=O)C(C)N(C(=O)c1ccco1)c1c(C)cccc1C (stereo unspecified)	inactive	inactive	inactive	inactive	inactive	inactive	inactive	inactive	inactive	inactive
COC(=O)c1cc(Oc2ccc(Cl)cc2Cl)ccc1[N+](=O)[O-]	inactive	inactive	inactive	inactive	43.6 µM (active)	–	inactive	inactive	inactive	inactive
O=S(=O)(O)F	inactive	inactive	inactive	inactive	inactive	–	inactive	inactive	inactive	inactive
Cc1cnc2c(C(=O)O)c(Cl)ccc2c1	inactive	inactive	inactive	inactive	inactive	inactive	inactive	inactive	inactive	inactive
CC1CCCC1	inactive	inactive	inactive	inactive	21.5 µM (active)	inactive	–	inactive	12.1 µM (active)	–
Cc1c([N+](=O)[O-])cc2c(c1[N+](=O)[O-])C(C)(C)CC2(C)C	inactive	inactive	inactive	inactive	inactive	inactive	–	inactive	inactive	inactive
CC(Cc1ccc(O)cc1)NCC(O)c1cc(O)cc(O)c1 (stereo unspecified)	inactive	inactive	inactive	inactive	inactive	–	inactive	inactive	inactive	inactive
COc1nc(C)nc(NC(=O)NS(=O)(=O)c2ccccc2Cl)n1	inactive	inactive	inactive	inactive	inactive	inactive	inactive	inactive	inactive	inactive
[O]=[Cr][O][Cr]=[O]	inactive	inactive	inactive	inactive	inactive	–	inactive	inactive	inactive	inactive
C#CC1(O)CCCCC1	inactive	inactive	inactive	inactive	inactive	inactive	inactive	inactive	inactive	inactive
S=C=Nc1ccccc1	inactive	inactive	inactive	inactive	inactive	inactive	–	inactive	inactive	inactive
CCC(C)Nc1c([N+](=O)[O-])cc(C(C)(C)C)cc1[N+](=O)[O-] (stereo unspecified)	inactive	inactive	inactive	inactive	inactive	inactive	–	inactive	inactive	–
CNC(=O)/C=C(\C)OP(=O)(OC)OC	inactive	inactive	inactive	inactive	inactive	–	inactive	inactive	inactive	inactive
CCNS(=O)(=O)C(F)(F)C(F)(F)C(F)(F)C(F)(F)C(F)(F)C(F)(F)C(F)(F)C(F)(F)F	inactive	inactive	inactive	inactive	inactive	inactive	–	–	inactive	inactive
CSC(C)(C)/C=N/O	inactive	inactive	inactive	inactive	–	inactive	–	inactive	inactive	inactive
Cc1cccc(Cc2cnc[nH]2)c1C	inactive	13.3 µM (active)	inactive	inactive	inactive	–	–	inactive	inactive	–
COc1c2c(cc3c1OCO3)CCN(C)C2	inactive	inactive	inactive	inactive	–	inactive	inactive	–	inactive	inactive
Oc1ccc(Cl)c(Cl)c1	inactive	inactive	inactive	inactive	–	–	–	inactive	inactive	inactive
ClC1=C(Cl)[C@]2(Cl)[C@@H]3[C@H]4C[C@H]([C@@H]5O[C@H]45)[C@@H]3[C@@]1(Cl)C2(Cl)Cl	inactive	inactive	inactive	inactive	–	–	–	inactive	inactive	51.8 µM (active)
